An excerpt weighted towards active compounds, which were near 21% of everything screened.
VP16 counter – Gal4-VP16 reporter inhibition counter-screen; Potency, µM (top dose mostly 53.6 µM), actives largely listed as inhibitors; AID 2546; Drosophila S2 Gal4-VP16 UAS-luciferase, luminescence, 20 h; 310,000 tested, 3.5% active;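 also: Gal4-VP16 expression switched on by copper sulfate through the metallothionein promoter; nearly all actives have a fitted effect of over 50% in size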
ELG1 DNA repair – blocks ELG1-dependent DNA repair in HEK293T cells. HEK293T ELG1-luciferase reporter, luminescence, 16 h; DNA damage induced by 5-fluorouridine. Potency, µM (series often up to 46.1 µM), most hits filed as inhibitors. 330,000 tested, 2.3% active; also: nearly all actives have a fitted effect of over 55% in size
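Quantitative HTS, concentration-response format. 2,000 cells/well co-treated with 5-fluorouridine and compound, 16 hr in 5% CO2 at 37 °C; ONE-Glo luminescence read after 30 min.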
IL1B secr inh – inflammasome signaling inhibition, IL-1 beta readout. 360,000 tested, 4.7% active. THP-1 LPS/ATP IL-1B secretion, AlphaLISA, 16 h; stronger effect = lower value. activity change, % at 57.5 µM; in the data active = activity change below about -50%; inconclusive = mostly about -30% to -49%
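THP-1 cells pretreated 1 hr with compounds (up to 57.5 uM final), then stimulated with LPS (250 ng/mL final) plus ATP (1.25 mM final); secreted IL-1B measured by AlphaLISA after 16 hr, decreased signal indicating inhibition.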
RORg inh – blocks mouse ROR gamma transcriptional activity. AID 2551. Drosophila S2 Gal4-RORgamma UAS-luciferase reporter, 20 h. Potency, µM (titrated, usually from 53.6 µM), usual class: inhibitors. 310,000 tested, 5.4% active; also: nearly all actives have a fitted effect of over 60% in size
Target sequence (P51450 whole entry, looked up, the tested form may be a part): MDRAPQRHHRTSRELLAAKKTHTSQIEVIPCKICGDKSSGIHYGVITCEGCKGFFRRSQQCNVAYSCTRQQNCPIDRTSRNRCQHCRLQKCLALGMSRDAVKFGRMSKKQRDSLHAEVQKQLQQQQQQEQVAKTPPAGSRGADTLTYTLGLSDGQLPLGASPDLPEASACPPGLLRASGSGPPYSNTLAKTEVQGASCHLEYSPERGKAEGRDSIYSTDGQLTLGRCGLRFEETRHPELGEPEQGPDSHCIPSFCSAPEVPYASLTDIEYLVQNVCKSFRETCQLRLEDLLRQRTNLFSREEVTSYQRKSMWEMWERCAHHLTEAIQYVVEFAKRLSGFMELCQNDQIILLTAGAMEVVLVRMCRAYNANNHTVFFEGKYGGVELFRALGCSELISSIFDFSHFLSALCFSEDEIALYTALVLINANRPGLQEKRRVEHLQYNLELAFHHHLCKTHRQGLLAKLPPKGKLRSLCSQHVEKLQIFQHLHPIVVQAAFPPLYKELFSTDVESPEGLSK
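A Gal4/UAS one-hybrid system in insect cells: metallothionein-promoter Gal4–ROR gamma fusion plus Photinus luciferase reporter. Copper sulfate 700 uM final, 20 hr ambient incubation, luminescent detection after 10 min with reagent.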
TDP1 cell CPT – DT40-hTDP1 cell growth loss with CPT | chicken DT40 Tdp1-/-;hTDP1 cells + 20 nM CPT, ATP luminescence, 48 h | Potency, µM (highest dose often 46.2 µM), usual class: inhibitors | 420,000 tested, 12% active | AID 686979; also: nearly all actives have a fitted effect of over 55% in size
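Cell growth measured by CellTiter-Glo luminescence after a minimum 48 h, 37 C compound exposure with 20 nM CPT in Tdp1-knockout DT40 cells stably expressing hTDP1, seeded 400/well; qHTS titration format.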
DT40 TDP1 no CPT – qHTS for Inhibitors of human tyrosyl-DNA phosphodiesterase 1 (TDP1): qHTS in cells in absence of CPT; DT40 Tdp1-/- hTDP1 cells, no CPT, ATP luminescence, 48 h; Potency, µM (highest dose often 46.2 µM), most hits filed as inhibitors; 420,000 tested, 15% active; AID 686978, 2013; also: nearly all actives have a fitted effect of over 55% in size
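DT40 Tdp1-/-;hTDP1 cells, no CPT (DMSO vehicle only), 400 cells/well; compounds pin-transferred; ≥48 hr, 37 °C; CellTiter-Glo 30 min RT dark, luminescence read.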
Numbers stand for hits; – = inactive; ? = inconclusive; · = no result given; [ ] = dose if it differs, or a comment. Unless noted, calls follow the shape of the dose curve; as a rule, active = well fitted curve in the direction sought with a large enough effect; inconclusive = small, poorly fitted or top-dose-only effect, or another doubt; inactive = no such curve, though single readings can be large; an effect the other way counts as inactive or inconclusive.

SMILES	VP16 counter	ELG1 DNA repair	IL1B secr inh	RORg inh	TDP1 cell CPT	DT40 TDP1 no CPT
Cc1ccccc1OCC(=O)OCC(=O)NCc1ccco1	·	–	–	·	–	–
O=C(N/N=C/C=C\c1ccccc1[N+](=O)[O-])c1cccs1	?	?	–	14.1µM	?	?
Cc1ccc(S(=O)(=O)NC(=O)N(C)C2CCCCC2)cc1	–	–	–	–	–	–
CC(C)=NNc1ncnc2nc[nH]c12	·	·	–	·	21µM	15µM
O=C(COc1ccc([N+](=O)[O-])cc1)Nc1ccccc1C(=O)NC1CC1	·	–	–	·	–	–
O=C(CN1CCCN(S(=O)(=O)c2ccc(F)cc2)CC1)Nc1cccc(F)c1	–	–	–	?	?	?
O=C(CCCN1CCC(C(O)c2ccc(F)cc2)CC1)c1ccc(F)cc1 (configuration not stated)	·	·	–	·	–	?
CCOC(=O)C1(C)CCCN(C(=O)c2ccc(OC)cc2)C1 (configuration not stated)	·	·	–	·	–	–
COCCn1c(N)c(C(=S)NC(=O)c2cccs2)c(=O)[nH]c1=O	–	–	–	–	10µM	?
CCOC(=O)N/N=C1/C[C@@H](O)[C@@H](O)[C@@H]2[C@@H]3C(=O)N(Cc4ccccc4)C(=O)[C@H]3CC[C@@H]12	–[10 µM]	·	·	–[10 µM]	·	·
CCOC(=O)c1c(-c2ccccc2)oc2ccc(NS(=O)(=O)c3ccc(OC)cc3)cc12	·	·	·	·	4.6µM	3.3µM
CCCNC(=O)c1cc2c(c(-c3cccc(-c4ccccc4F)c3)n1)[C@@H](CCO)N(C(=O)CC1CC1)C2	·	·	–	·	25.9µM	?
O=C(Nc1ccncc1)c1cncc(Br)c1	–	?	–	–	–	–
COc1ccc(S(=O)(=O)Oc2ccc3cccc(N)c3c2)cc1	·	·	–	·	?	?
CC(=O)Nc1ccc(Oc2ccc([N+](=O)[O-])cc2Cl)cc1	–	–	-73	–	10µM	?
O=C(Nc1ccc(-c2cscn2)cc1)C1CCCN(Cc2ccccc2)C1 (configuration not stated)	–	–	–	1.8µM	?	?
O=C(COc1cccc2ccccc12)Nc1nc2ccccc2[nH]1	11.2µM	–	–	10µM	?	?
COc1ccc2c(c1)C(=O)[C@@H](OC(=O)NC1CCCC1)[C@H](c1ccc(OC)c(Br)c1)O2	–	·	·	–	·	·
Cc1ccc(N2CC(C(=O)N3CCC(C(=O)NCCCOC(C)C)CC3)CC2=O)cc1 (configuration not stated)	–	–	–	–	–	–
Cc1ccccc1Cn1c(=O)n(Cc2ccc3c(c2)OCO3)c(=O)c2oc3ccccc3c21	·	·	·	·	–	–
CCCCCCN1C[C@H](O)[C@@H](n2cc(-c3ccc(F)cc3)nn2)C[C@@H]1c1ccc(C)cc1	·	·	–	·	?	23.1µM
COc1ccc(C)cc1NC(=O)CSc1nc2ccccc2nc1N1CCCC1	–	–	–	–	?	21µM
C[C@@H]1CN([C@@H](C)CO)C(=O)CCCn2cc(nn2)CO[C@H]1CN(C)C(=O)Oc1ccccc1	·	·	–	·	–	–
C=CCn1c(=S)[nH]c2cc(C(=O)Nc3ccc(OC)c(OC)c3)ccc2c1=O	–	–	–	?	–	?
O=C1c2cccc3cccc(c23)C(=O)N1CCN1CCN(CC(O)COc2ccccc2)CC1 (configuration not stated)	–	?	–	–	–	–
SMILES	VP16 counter	ELG1 DNA repair	IL1B secr inh	RORg inh	TDP1 cell CPT	DT40 TDP1 no CPT
COCCN(C(=O)COC(=O)C(C)(C)Oc1ccc(Cl)cc1)c1c(N)n(Cc2ccccc2)c(=O)[nH]c1=O	·	·	–	·	–	–
COc1cccc(/C=C/C(=O)OCC(=O)c2ccc3c(c2)NC(=O)CO3)c1OC	–	?	–	–	–	–
COc1ccc(OC)c(S(=O)(=O)NCCc2csc(-c3cccnc3)n2)c1	–	–	–	–	–	–
Fc1ccc(CCn2c(Cn3c(-c4cnccn4)nc4ccccc43)nc3ccccc32)cc1	·	·	–	·	–	–
Cn1cccc1C(=O)N1CCC2(CCCN(c3ccccn3)C2)CC1	–	·	·	–	–	?
COc1cccc(C(=O)/C(C#N)=N/Nc2cccc(-c3ccnc(C)n3)c2)c1	?	?	–	?	?	21µM
Cc1cc(C(=O)Oc2ccccc2C(=O)O)c(C)o1	–	–	–	?	?	–
COc1ccc(OC)c(Nc2ncnc3sccc23)c1	–	–	–	–	–	?
C#CCOc1nc(Nc2cccc([N+](=O)[O-])c2)nc(OCC#C)n1	–	18µM	-66	–	?	21µM
CCc1ccc(NC(=O)c2ccc3c(c2)c(C)c(C)n3Cc2ccccc2)cc1	·	·	·	·	5.8µM	5.17µM
COc1ccc(/C=N\NC(=O)c2ccc(F)cc2)cc1COc1cc(F)ccc1[N+](=O)[O-]	?	21µM	–	?	?	?
COc1ccc(NC(=O)Cn2c([N+](=O)[O-])cnc2C)c(OC)c1	·	·	–	·	–	–
CCCc1nnc(NC(=O)Cc2coc3cc(C)cc(C)c23)s1	·	·	·	·	–	–
Nc1ccccc1O	–	–	–	–	?	16µM
S=c1[nH]nc(Nc2ccccc2Cl)s1	–	?	–	7.94µM	–	–
CCOC(=O)C1=C(C)NC(C)=C(C(=O)OCC)C1c1cc2ccc(C)cc2[nH]c1=O	–	–	–	–	23µM	?
COc1ccc(NC(=O)CN(C)C(=O)c2ccccc2CCc2ccccc2)cc1	·	–	-52	·	–	–
CCCNS(=O)(=O)c1cccc(C(=O)OCc2cc(=O)oc3cc(OC)ccc23)c1	–	–	–	–	1µM	1µM
Cc1nc2ccc(NC(=O)c3cncc(Br)c3)cc2s1	–	23µM	?	?	?	?
Cc1ccccc1CCNC(=O)c1ccc(Cn2c(=O)c3cccn3c3cccnc32)cc1	·	·	·	·	?	18µM
CCc1ccccc1-n1c(SCC(=O)N2CCCC2)nnc1-c1ccccn1	–[0.365 µM]	–	–	–	?	20µM
CC1(C(=O)Nc2cccc(C#N)c2)CCN1C(=O)CCc1ccccc1 (configuration not stated)	·	·	–	·	?	?

Screening data (PubChem)
